Source: the supplement of paper PMC10981050
Several values for one entry are separate records, joined by “and”; a condition that tells them apart may be missing. Identical values can stand only once. Counter-ions that a name gives are not always drawn.

What was measured:
Assay in all cases: cell viability relative to vehicle control; higher = less cytotoxic
Conditions in all cases: 10 µM
[1] = tested on: K562
Procedure, shortened: (§1)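 Screening covered the Selleck bioactive, kinase and epigenetic probe libraries, less identity-inconsistent compounds, on CRISPR-edited mutant clones and isogenic wild-type clones of four leukaemia lines. Cells, at 2000 per well in 50 µL medium, received a single 10 µM acoustically dispensed dose. After 48 h the supernatant was removed and CellTiter-Glo luminescence was read. Viability was analysed in Genedata Screener as percent of the on-plate vehicle control.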

[2] = tested on: MARIMO
Procedure, shortened: as §1

[3] = tested on: MOLM14
Procedure, shortened: as §1

[4] = tested on: OCI-AML2
Procedure, shortened: as §1

Row | Structure (SMILES) | cell viability ([1]; SRSF2 genotype: SRSF2 P95H/wt) | cell viability ([1]; SRSF2 genotype: SRSF2 wt/wt) [%] | cell viability ([2]; SRSF2 genotype: SRSF2 P95H/wt) [%] | cell viability ([2]; SRSF2 genotype: SRSF2 wt/wt) [%] | cell viability ([3]; SRSF2 genotype: SRSF2 P95H/wt) [%] | cell viability ([3]; SRSF2 genotype: SRSF2 wt/wt) [%] | cell viability ([4]; SRSF2 genotype: P95H/wt) [%] | cell viability ([4]; SRSF2 genotype: wt/wt) [%]
1 | Cc1cccc(C#Cc2ccccc2)n1 | 97.1% and 102% | 104 | 102 | 94.5 | 111 | 110 | 89.3 | 87.5
2 | CC[C@H](Nc1ncnc2[nH]cnc12)c1nc2cccc(F)c2c(=O)n1-c1ccccc1 | 84.3% and 82.3% | 88.8 | 65.6 | 70.5 | 57.3 | 54.8 | 51.2 | 58.6
3 | O=C1CN2Cc3c(ccc(Cl)c3Cl)N=C2N1 [Anagrelide hydrochloride] | 94.6% and 89.8% | 108 | 84.1 | 96.4 | 83.4 | 93.4 | 101 | 110
4 | CCOc1ccc(Cc2cc([C@]34OC[C@](CO)(O3)[C@@H](O)[C@H](O)[C@H]4O)ccc2Cl)cc1 [Ertugliflozin] | 104% and 95.2% | 104 | 104 | 101 | 103 | 102 | 104 | 113
5 | O=C(O)COc1nn(Cc2ccccc2)c2ccccc12 [Bendazac] | 103% and 104% | 108 | 106 | 111 | 103 | 106 | 111 | 115
6 | CO[C@H]1CC[C@H](N2C(=O)CNc3ncc(-c4ccc(C(C)(C)O)nc4)nc32)CC1 | 27.9% and 28% | 29.7 | 36.3 | 32.3 | 28.1 | 24.1 | 26 | 29.6
7 | O=C(O)c1ccc(CN2CCC(CN[C@@H]3C[C@H]3c3ccccc3)CC2)cc1 | 98.9% and 101% | 95.4 | 92.3 | 91 | 98.7 | 87.2 | 78.3 | 91.6
8 | Cn1c(=O)c2[nH]cnc2n(C)c1=O [Aminophylline (Truphylline)] | 91.1% and 89.1% | 89.2 | 83.4 | 95.7 | 86.8 | 89.8 | 88.9 | 102
9 | C1=Cc2ccccc2Nc2ccccc21 [Iminostilbene] | 101% and 95.4% | 98.1 | 95.5 | 113 | 105 | 108 | 106 | 92.6
10 | O=C(O)CCn1c2c(c3ccccc31)C[C@H](NS(=O)(=O)c1ccc(F)cc1)CC2 [Ramatroban] | 100% and 101% | 105 | 106 | 108 | 102 | 104 | 101 | 103
11 | Nc1ncccc1-c1nc2ccc(-c3ccccc3)nc2n1-c1ccc(C2(N)CCC2)cc1 [Miransertib (ARQ 092)HCl] | 35.5% and 48% | 30.4 | 75.3 | 72.4 | 39.3 | 48.1 | 33 | 49.2
12 | COc1ccccc1N1CCN(CC(O)COc2cccc3ccccc23)CC1 (centres undefined) [Naftopidil (Flivas)] | 74.1% and 86.9% | 79.5 | 66.2 | 71.5 | 64.1 | 72.3 | 83.5 | 84.6
13 | CN1CCN(Cc2ccc(NC(=O)Nc3ccc(Oc4ccnc(N)n4)cc3)cc2C(F)(F)F)CC1 | 31.7% and 37.7% | 22.2 | 6.8 | 2.68 | 1.79 | 0.67 | 1.64 | 10.3
14 | CCCCCC(O)C=CC1C(O)CC(=O)C1CCCCCCC(=O)O (centres undefined) [Alprostadil(Caverject)] | 69.3% and 64.4% | 84.2 | 82.4 | 73.2 | 50.1 | 22.4 | 80.3 | 62.1
15 | CCc1cc(Nc2nccc(-c3c(-c4ccc(OC)c(C(=O)Nc5c(F)cccc5F)c4)nc4ccccn34)n2)c(OC)cc1N1CCC(N2CCN(S(C)(=O)=O)CC2)CC1 | 88.6% and 96.3% | 97.3 | 106 | 108 | 105 | 100 | 93.9 | 98.7
16 | O=C1Nc2ccccc2C1=O [Isatin] | 97.1% and 106% | 100 | 101 | 105 | 103 | 105 | 106 | 96.5
17 | C=C1/C(=C\C=C2/CCC[C@]3(C)[C@@H]([C@H](C)CCCC(C)C)CC[C@@H]23)C[C@@H](O)C[C@@H]1O [Alfacalcidol] | 90.3% and 95.4% | 99.1 | 82.5 | 82.5 | 84.9 | 94.2 | 98.7 | 110
18 | CCOc1ccccc1N=Nc1c(C)[nH]n(-c2nc(-c3ccccc3)cs2)c1=O | 95.7% and 103% | 91.9 | 101 | 96.5 | 97.8 | 95.9 | 108 | 97.2
19 | NCCNc1ccc(NCCN)c2c1C(=O)c1ccncc1C2=O [Pixantrone Maleate] | 18.2% and 23.9% | 20.5 | 10.7 | 7.14 | 0.24 | 0.35 | 0.25 | 0.85

Row | Structure (SMILES) | cell viability ([1]; SRSF2 genotype: SRSF2 P95H/wt) | cell viability ([1]; SRSF2 genotype: SRSF2 wt/wt) [%] | cell viability ([2]; SRSF2 genotype: SRSF2 P95H/wt) [%] | cell viability ([2]; SRSF2 genotype: SRSF2 wt/wt) [%] | cell viability ([3]; SRSF2 genotype: SRSF2 P95H/wt) [%] | cell viability ([3]; SRSF2 genotype: SRSF2 wt/wt) [%] | cell viability ([4]; SRSF2 genotype: P95H/wt) [%] | cell viability ([4]; SRSF2 genotype: wt/wt) [%]
20 | NCc1c[nH]c(=S)n1[C@H]1CCc2c(F)cc(F)cc2C1 [Nepicastat hydrochloride] | 100% and 97.2% | 96.6 | 92.2 | 97.4 | 88.4 | 101 | 101 | 103
21 | CCOC(=O)[C@H](CCc1ccccc1)N[C@@H](C)C(=O)N1[C@H](C(=O)O)C[C@@H]2CCC[C@@H]21 [Ramipril (Altace)] | 86.6% and 88.3% | 89.9 | 87.7 | 92.3 | 88.2 | 87.4 | 84.8 | 86.3
22 | CC1(C)[C@@H](OC(=O)CCC(=O)O)CC[C@]2(C)[C@H]3C(=O)C=C4[C@@H]5C[C@@](C)(C(=O)O)CC[C@]5(C)CC[C@@]4(C)[C@]3(C)CC[C@@H]12 [Carbenoxolone disodiuM] | 95.9% and 92.2% | 88 | 96.2 | 99 | 91.8 | 96.7 | 89.3 | 103
23 | CC1(C)CC[C@]2(C(=O)O)CC[C@]3(C)C(=CC[C@@H]4[C@@]5(C)CC[C@H](O)[C@@](C)(CO)[C@@H]5CC[C@]43C)[C@@H]2C1 [Hederagenin] | 103% and 102% | 97.1 | 98.4 | 112 | 106 | 105 | 120 | 107
24 | O=C(O)CCCN1CCC(O[C@@H](c2ccc(Cl)cc2)c2ccccn2)CC1 [Bepotastine Besilate] | 89.5% and 84.3% | 84.8 | 86.5 | 97.8 | 90.9 | 93.3 | 82.6 | 86.2
25 | c1coc(CNc2ncnc3[nH]cnc23)c1 [Kinetin (6-Furfuryladenine)] | 94.1% and 107% | 104 | 100 | 113 | 98.4 | 105 | 116 | 97.6
26 | CC(C)=CCCC(C)=CCCC(C)=CCCC(C)=CCC1=C(C)C(=O)c2ccccc2C1=O [Vitamin K2] | 93.6% and 95.4% | 102 | 82.8 | 92.6 | 87.7 | 101 | 88.6 | 89.1
27 | CCNC(=O)[C@@H]1CCCN1C(=O)[C@H](CCCN=C(N)N)NC(=O)[C@H](CC(C)C)NC(=O)[C@@H](CC(C)C)NC(=O)[C@H](Cc1ccc(O)cc1)NC(=O)[C@H](CO)NC(=O)[C@H](Cc1c[nH]c2ccccc12)NC(=O)[C@H](Cc1cnc[nH]1)NC(=O)[C@@H]1CCC(=O)N1 [S3718 Leuprolide Acetate.cdx] | 104% and 107% | 102 | 110 | 112 | 103 | 105 | 102 | 108
28 | NC(=O)CCCSc1nc(N)nc(-c2c(Cl)cc3c4c(cccc24)COC3)n1 | 18.9% and 27.3% | 22.6 | 29.3 | 24.6 | 2.36 | 2.58 | 16.6 | 19.6
29 | CN(C)CCC[C@@]1(c2ccc(F)cc2)OCc2cc(C#N)ccc21 [Escitalopram Oxalate] | 87.5% and 88.8% | 92.8 | 85.4 | 91.1 | 89.4 | 93.7 | 89.2 | 88.4
30 | O=C(C=Cc1ccccc1)NC(NC(=S)Nc1ccc(Cl)cc1)C(Cl)(Cl)Cl (centres undefined) | 81.5% and 86.5% | 86.9 | 102 | 104 | 90.4 | 96 | 99.1 | 100
31 | CC(C)=C[C@H]1C[C@](C)(O)[C@@H]2[C@H]3CC[C@@H]4[C@@]5(C)CC[C@H](OC6OC[C@H](O)[C@H](O[C@@H]7O[C@H](CO[C@@H]8O[C@H](CO)[C@@H](O)[C@H](O)[C@H]8O)[C@@H](O)[C@H](O)[C@H]7O[C@@H]7OC[C@@H](O)[C@H](O)[C@H]7O)[C@H]6O[C@@H]6O[C@@H](C)[C@H](O)[C@@H](O)[C@H]6O)C(C)(C)[C@@H]5CC[C@@]4(C)C34CO[C@@]2(C4)O1 (some centres undefined) [Jujuboside A] | 109% and 107% | 102 | 101 | 104 | 109 | 102 | 91.6 | 101
32 | COc1cc(O)c(C(=O)c2ccccc2)cc1S(=O)(=O)O [Sulisobenzone] | 99.1% and 89.9% | 94.3 | 95.4 | 104 | 97.8 | 101 | 88.7 | 104
33 | NC1=N[C@@](c2cccc(-c3cncnc3)c2)(c2ccnc(C(F)F)c2)c2cccc(F)c21 | 76.9% and 74.8% | 81.4 | 80.1 | 95.2 | 85.7 | 84.1 | 71.1 | 71.3
34 | COc1ccc(/C=C/C(=O)Nc2ccccc2C(=O)O)cc1OC | 98.1% and 98% | 98.1 | 108 | 102 | 98.9 | 100 | 113 | 102
35 | CCCCCCCCCCCCCCCCCC(=O)O [Stearic acid] | 107% and 111% | 107 | 107 | 109 | 105 | 108 | 96.4 | 103
36 | CCCCCCCCCCCCCCCC(=O)OCC [Ethyl palmitate] | 101% | 97.9 | 103 | 106 | 106 | 101 | 98 | 107
37 | CSCC[C@H](NC(=O)[C@H](CC(C)C)NC(=O)[C@H](Cc1c[nH]c2ccccc12)NC(=O)[C@H](CCC(N)=O)NC(=O)[C@@H](NC(=O)[C@H](Cc1ccccc1)NC(=O)[C@H](CC(=O)O)NC(=O)[C@H](CCC(N)=O)NC(=O)[C@H](C)NC(=O)[C@H](CCCNC(=N)N)NC(=O)[C@H](CCCNC(=N)N)NC(=O)[C@H](CO)NC(=O)[C@H](CC(=O)O)NC(=O)[C@H](CC(C)C)NC(=O)[C@H](Cc1ccc(O)cc1)NC(=O)[C@H](CCCCN)NC(=O)[C@H](CO)NC(=O)[C@H](Cc1ccc(O)cc1)NC(=O)[C@H](CC(=O)O)NC(=O)[C@H](CO)NC(=O)[C@@H](NC(=O)[C@H](Cc1ccccc1)NC(=O)[C@@H](NC(=O)CNC(=O)[C@H](CCC(N)=O)NC(=O)[C@H](CO)NC(=O)[C@@H](N)Cc1cnc[nH]1)[C@@H](C)O)[C@@H](C)O)C(C)C)C(=O)N[C@@H](CC(N)=O)C(=O)N[C@H](C(=O)O)[C@@H](C)O [Glucagon HCl] | 113% and 109% | 113 | 107 | 104 | 102 | 108 | 103 | 109
38 | CC1C(=O)OC2C(O)C34C5CC(C(C)(C)C)C36C(OC(=O)C6O)OC4(C(=O)O5)C12O (centres undefined) [Ginkgolide B] | 110% | 114 | 111 | 109 | 107 | 109 | 113 | 105
